Only some compounds are listed: those with a hit (about 5.7% of all), similar ones and a draw of the others.
HepG2 tox – qHTS for Inhibitors of TGF-b: Cytotox Counterscreen; HepG2 CAGA-GFP viability, ATP luminescence, 18 h; Potency, µM (doses to about 46.1 µM), inactives show at the highest dose activity change, negative = cytotoxicity, hits mostly cytotoxic; hit rate 0.76% among 410,000; AID 588856, 2011; also: potency is read from the fitted curve at half-maximal effect
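CellTiter-Glo luminescence gave cytotoxicity after 18 hours at 37 degrees C. The cells were HepG2 CAGA-GFP in 1% FBS DMEM, stimulated with 500 pg/mL TGF-beta after compound addition. %Activity was normalised to no-cell wells (complete cell-killing) and DMSO (no toxicity), and curves were fitted and classified.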
ATXN2 expr inh – Primary qHTS for Inhibitors of ATXN expression. HEK-293 ATXN2-luciferase reporter, luminescence, 24 h. Potency, µM (titrated, usually from 57 µM), for the others: at the highest dose activity change, negative = inhibition, actives largely listed as inhibitors. hit rate 0.72% among 360,000; also: potency is read from the fitted curve at half-maximal effect; % is scaled to controls: 0 for no effect and ±100 for the full control effect; nearly all actives have a fitted effect of over 55% in size
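ATXN2-luciferase reporter cells (luciferase flanked by upstream and downstream ATXN2 gene portions) were treated 24 h at 37 °C with compounds at up to 57 uM. SteadyGlo luminescence gave expression; GF-AFC fluorescence gave viability.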
TGFb inhibitor – qHTS for Inhibitors of TGF-b; hit rate 1.2% among 410,000; HepG2 CAGA-GFP TGF-b/SMAD3 reporter, GFP fluorescence, 18 h; TGF-beta stimulated, 500 pg/mL final; Potency, µM (doses to about 46.1 µM), inactives show at the highest dose activity, negative = inhibition, most hits filed as inhibitors; also: potency is read from the fitted curve at half-maximal effect; % is scaled to controls: 0 for no effect and ±100 for the full control effect; nearly all actives have a fitted effect of over 65% in size
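Smad-responsive CAGA-GFP expression was quantified in HEPG2 cells exposed to compounds and 500 pg/mL final TGF-beta for 18 h at 37 degrees C; unstimulated wells defined full inhibition.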
IL1B secr inh – qHTS for Inhibitors of Inflammasome Signaling: IL-1-beta AlphaLISA Primary Screen; THP-1 LPS/ATP IL-1B secretion, AlphaLISA, 16 h; hits give low values; activity change, % at 57.5 µM; hit rate 4.7% among 360,000; in the data active = activity change below about -50%; inconclusive = mostly about -30% to -49%; also: % is scaled to controls: 0 for no effect and ±100 for the full control effect
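Secreted IL-1B measured by AlphaLISA bead assay after 16 h compound exposure of THP-1 cells; compounds (final up to 57.5 uM) added 1 h before LPS (250 ng/mL) and ATP (1.25 mM) stimulation; lower signal means less secretion.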
ATXN viability – Viability Counterscreen for Primary qHTS for Inhibitors of ATXN expression | Potency, µM (doses to about 56.7 µM), usual class: cytotoxic | hit rate 0.49% among 400,000 | AID 651635, 2014 | S2 cells (HEK-293 line with an ATXN2-luciferase reporter) viability, CellTiter-Fluor protease fluorescence, 24 h; also: potency is read from the fitted curve at half-maximal effect; nearly all actives have a fitted effect of over 40% in size
* = called active by the depositor; [ ] = dose if it differs, or a comment. Unless noted, calls follow the shape of the dose curve; as a rule, active = well fitted curve in the direction sought with a large enough effect; inconclusive = small, poorly fitted or top-dose-only effect, or another doubt; inactive = no such curve, though single readings can be large; an effect the other way counts as inactive or inconclusive.

CCn1c(SCC(=O)Nc2nc(-c3ccc(C)cc3)cs2)nnc1-c1ccccc1O was read as HepG2 tox 3.6%, ATXN2 expr inh -15.5%, TGFb inhibitor inconclusive, IL1B secr inh -51.1* and ATXN viability inactive.
Cc1cccc(Cn2cnc3c(cnn3C(C)(C)C)c2=O)c1F was read as HepG2 tox -21.9% and TGFb inhibitor -1.7%.
Screening COc1ccccc1CNc1nc2c(S(=O)(=O)c3ccc(C)c(C)c3)nnn2c2ccc(Cl)cc12 returned HepG2 tox -23.9%, ATXN2 expr inh -2.7%, TGFb inhibitor -8.9% and ATXN viability inactive.
COc1cc(Cl)cc2c1Sc1ccccc1/C2=C/CCN(C)C was read as HepG2 tox -39.1%, ATXN2 expr inh -4.9%, TGFb inhibitor -20.9%, IL1B secr inh -60.1* and ATXN viability inactive.
`COc1ccc(C(=O)CSc2nc(C(C)(C)C)nc3ccccc23)cc1` gave HepG2 tox -31.2%, ATXN2 expr inh -23.3%, TGFb inhibitor 20µM*, IL1B secr inh 4.0 and ATXN viability inactive.
Screening O=[N+]([O-])c1c(Nc2ccc(O)cc2)cc(N2CCOCC2)c2nonc12 returned HepG2 tox -0.9%, TGFb inhibitor 29.2%, IL1B secr inh -21.6 and ATXN viability inconclusive.
CCCc1ncc(CN2CCC(C(=O)Nc3cccc(-c4cscn4)c3)CC2)cn1 was read as HepG2 tox -37.7%, ATXN2 expr inh -9.2%, TGFb inhibitor inconclusive, IL1B secr inh -7.7 and ATXN viability inactive.
`CCN(CC)CCCN(Cc1cc2cc(OC)ccc2[nH]c1=O)C(=O)Nc1ccc(F)cc1` gave HepG2 tox -13.9%, ATXN2 expr inh -4.4%, TGFb inhibitor 1.1%, IL1B secr inh -51.5* and ATXN viability inactive.
Cc1cc(NS(=O)(=O)c2cn(C)c(C)n2)ccc1Br was read as HepG2 tox 0.8%, ATXN2 expr inh 6.6%, TGFb inhibitor 14.7% and ATXN viability inactive.
`Cc1cc2oc(=O)c(CC(=O)NCCc3ccccc3F)c(C)c2c2occ(C(C)(C)C)c12` gave HepG2 tox -15.5% and TGFb inhibitor inconclusive.
For O=C(CCCn1c(=S)[nH]c2ccccc2c1=O)N1CCN(c2cccc(Cl)c2)CC1 the results were HepG2 tox -6.1%, TGFb inhibitor inconclusive and IL1B secr inh 20.9.
`Cc1ccc2nc(-c3ccsc3)c(Nc3ccccc3C)n2c1` gave HepG2 tox -34.2%, ATXN2 expr inh 10.0%, TGFb inhibitor -16.8% and ATXN viability inactive.
Screening COc1ccc(C(=O)C2CCCN(Cc3cc(Cl)ccc3O)C2)c(OC)c1 (centres undefined) returned HepG2 tox -30.3%, ATXN2 expr inh -38.0%, TGFb inhibitor inconclusive, IL1B secr inh -65.4* and ATXN viability inconclusive.
`Cc1cc(C)nc(Sc2ccc([N+](=O)[O-])cc2[N+](=O)[O-])n1` gave HepG2 tox -21.9%, ATXN2 expr inh inconclusive, TGFb inhibitor inconclusive, IL1B secr inh -59.8* and ATXN viability inactive.
COc1ccc(-c2cnc3c(NC=O)cc(-c4ccccc4OC)cn23)cc1OC was read as HepG2 tox -28.1%, ATXN2 expr inh 17.8µM*, TGFb inhibitor inconclusive, IL1B secr inh 31.8 and ATXN viability inactive.
Screening Cc1ncnc2nc[nH]c12 returned HepG2 tox -45.2% and TGFb inhibitor inconclusive.
Cc1ccc(NC(=O)/C(C#N)=C(\N)C(Cl)(Cl)Cl)nc1 was read as HepG2 tox -37.6%, ATXN2 expr inh -15.0%, TGFb inhibitor inconclusive, IL1B secr inh -100.3* and ATXN viability inconclusive.
For CCOC(=O)c1cc(-c2cccs2)nc2c1c(C)nn2-c1ccccn1 the results were HepG2 tox -22.4%, ATXN2 expr inh inconclusive, TGFb inhibitor inconclusive, IL1B secr inh -79.1* and ATXN viability inconclusive.
For CCCCC(=O)NC(c1ccc(Cl)cc1Cl)c1ccc2cccnc2c1O (centres undefined) the results were HepG2 tox -60.4%, ATXN2 expr inh inconclusive, TGFb inhibitor inconclusive, IL1B secr inh 179.2 and ATXN viability inactive.
`COc1cc(O)ccc1-c1nc2cc(C)ccn2c1Nc1ccccc1C` gave HepG2 tox -32.9%, ATXN2 expr inh inconclusive and TGFb inhibitor inconclusive.
For CCS(=O)(=O)c1ncc(Cl)c(C(=O)Nc2ccccc2)n1 the results were HepG2 tox 17.8µM*, ATXN2 expr inh 11.2µM*, TGFb inhibitor 10µM* and ATXN viability 14.1µM*.
`Cc1ccc(CSc2nc3ccc(NC(=O)C(C)C)cc3s2)cc1` gave HepG2 tox -35.2%, ATXN2 expr inh -17.0%, TGFb inhibitor -3.9% and ATXN viability inactive.
For CC(C)CCNC(=O)c1ccc(Cn2c(SCC(=O)NC(C)C)nc3ccccc3c2=O)cc1 the results were HepG2 tox -10.9%, ATXN2 expr inh 1.7%, TGFb inhibitor 2.3% and ATXN viability inactive.
`CN1CCCN(C(=O)c2cccc(-c3ccc(C=C4C(=O)Nc5ccc(Cl)cc54)o3)c2)CC1` gave ATXN2 expr inh 7.69µM*.
Screening O=C1C(c2cccc(Br)c2)N(CCc2ccccc2)C(=O)CN1C1CCCCC1 (centres undefined) returned HepG2 tox -3.6% and TGFb inhibitor -8.8%.
For Cc1oc(-c2ccc(Cl)cc2)nc1CN1CCCC(C(=O)NCc2cccnc2)C1 (centres undefined) the results were HepG2 tox -20.9%, ATXN2 expr inh -13.1%, TGFb inhibitor inconclusive, IL1B secr inh -72.1* and ATXN viability inconclusive.
Cc1ccc(S(=O)(=O)c2nnn3c2nc(NCc2ccc4c(c2)OCO4)c2sccc23)cc1C was read as HepG2 tox -9.9% and TGFb inhibitor 6.6%.
Nc1cc(-c2ccc(OC(F)(F)F)cc2)nn1-c1ccc(Cl)c(Cl)c1 was read as HepG2 tox -103.3%, ATXN2 expr inh -37.4%, TGFb inhibitor inconclusive, IL1B secr inh -64.8* and ATXN viability inconclusive.
